Measured values: PubChem BioAssay (NCI)
Values joined by “and” are separate entries in the source; they are usually repeats but may differ in a detail not shown here. Equal values may be shown once. The panel holds about 83,000 compounds, 20% with a hit somewhere; the sample as a whole holds those more often.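 Compound tested at a single concentration for 48 hours in 96-well plates; a percent growth value below 10 was scored as active.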 Unmarked numbers belong to inactive results. Active and inactive are the calls of the source.

Legend:
Assay in all cases: NCI-60 one-dose screen, 48 h (100 = growth as untreated, 0 = no growth, -100 = all killed)
Conditions in all cases: 10 µM unless noted
[1] = tested on: NCI-H23 lung
[2] = tested on: NCI-H226 lung
[3] = tested on: NCI-H322M lung
[4] = tested on: HOP-62 NSCLC
[5] = tested on: NCI-H460 lung
[6] = tested on: HOP-92 NSCLC
[7] = tested on: NCI-H522 lung
[8] = tested on: A549/ATCC NSCLC
[9] = tested on: 786-0 renal
[10] = tested on: COLO 205 colon
[11] = tested on: DU-145 prostate
[12] = tested on: K-562 leukemia
[13] = tested on: MALME-3M melanoma
[14] = tested on: MDA-MB-231 breast
[15] = tested on: RXF 393 renal
[16] = tested on: SF-268 CNS
[17] = tested on: SF-295 CNS
[18] = tested on: SF-539 CNS
[19] = tested on: UACC-257 melanoma
[20] = tested on: M14 melanoma

SMILES | growth [1] | growth [2] | growth [3] | growth [4] | growth [5] | growth [6] | growth [7] | growth [8] | growth [9] | growth [10] | growth [11] | growth [12] | growth [13] | growth [14] | growth [15] | growth [16] | growth [17] | growth [18] | growth [19] | growth [20]
O=C1CCc2c(sc3[nH]c(=S)n(Cc4ccc(Cl)cc4)c(=O)c23)C1 | -12.9% (active) | -8.6% (active) | 11.4% | -11.5% (active) | 5.05% (active) | -44.2% (active) | -18.6% (active) | 5.35% (active) | 21% | -67.5% (active) | 23.7% | 11% | 1.17% (active) | -24.7% (active) | 5.18% (active) | 18.7% | -6.67% (active) | -57.4% (active) | -14.9% (active) | 12.4%
Cn1cc(C2=C(c3cccc4ccccc34)C(=O)NC2=O)c2cc(Br)ccc21 | 93.5% | 103% | 100% | 111% | 104% | 171% | 99.8% | 91.3% | 84.7% | 92% | 110% | 87.2% | 143% | 113% | 102% | 102% | 102% | 121% | 138% | 114%
CCCc1cc(C(N)=S)ccn1 | 108% | 100% | 101% | 106% | 111% | 95.1% | 93.6% | 103% | 95.6% | 107% | 109% | 95.3% | 93.7% | 115% | 111% | 114% | 99.1% | 100% | 112% | 102%
COc1ccc(-c2cc(-c3cccc(Cl)c3)c(C#N)c(=O)[nH]2)c(OC)c1 | 92.2% | 101% | 96% | 99.2% | 98.7% | 68% | 90.6% | 96.4% | 89.7% | 121% | 97.3% | 98.2% | 93.7% | 102% | 90.8% | 90% | 98.2% | 92.6% | 102% | 98.2%
O=C(CCN1CCOCC1)Nc1cccc(-n2cc(-c3ccncc3)c(-c3ccc(Cl)c(O)c3)n2)c1 | 51.7% | 71% | 60.4% | 28% | 17.8% | 23.7% | 5.83% (active) | 35.8% | 11.7% | 0.424% (active) | 13% | 20.2% | 66.3% | 55.4% | 22.2% | 37% | 6.52% (active) | -19.7% (active) | 66.2% | 5.06% (active)
Cn1cc(-c2nc3c(F)cc4[nH]ncc4c3c3c2CCCC3)c(C(F)F)n1 | 66.9% | 62.2% | 66.2% | 57.3% | 62.3% | 8.14% (active) | 26.9% | 58.1% | 63.9% | 89.4% | 78.7% | 26% | 77.1% | 60.2% | 55% | 61.7% | 64.7% | 62.3% | 90.5% | 53.4%
Cc1c(O)c(O)cc2c3c(oc12)CC(c1ccc2c(c1)OCO2)CC3=O (stereo not given) | 83.4% | 81.2% | 90.1% | 75.2% | 93.7% | -37.4% (active) | 53.3% | 93.8% | 100% | 103% | 97.7% | 82.1% | 105% | 76.9% | 115% | 83.3% | 106% | 81.8% | 94.7% | 84%
CCc1c2c(nc3ccc(OCc4ccc(B5OC(C)(C)C(C)(C)O5)cc4)cc13)-c1cc3c(c(=O)n1C2)COC(=O)[C@]3(O)CC | -23.1% (active) | -44% (active) | 6.44% (active) | -4.19% (active) | 1.68% (active) | -9.71% (active) | 3.47% (active) | 10.8% | 10.6% | 18.8% | 3.05% (active) | 19.8% | -6.1% (active) | 34.2% | -25.7% (active) | 5.96% (active) | 5.44% (active) | -35.6% (active) | -9.18% (active) | 2.91% (active)
COc1ccc2c(O)c(/C=C3\N=Nc4nc(C)ccc43)oc2c1CC1CCNCC1 | 67.2% | 57.5% | 80.8% | 64.3% | 79.3% | 39.2% | 43.4% | 68.2% | 54.1% | 78.4% | 87.9% | 49.3% | 19.1% | 34.6% | -0.196% (active) | 67.4% | 90% | 55.9% | 74.5% | 35.4%
Cc1ccc(-c2nc([P+](c3ccccc3)(c3ccccc3)c3ccccc3)c(Nc3ccccc3)o2)cc1 | -6.49% (active) | 20.2% | 4.01% (active) | -16.4% (active) | -45.3% (active) | -14.4% (active) | -33.5% (active) | 4.95% (active) | -24.5% (active) | -62.8% (active) | 13.2% | 0.731% (active) | -44.1% (active) | -36.5% (active) | -31.7% (active) | 10.6% | -21% (active) | -76.6% (active) | -13.5% (active) | -40.4% (active)
O=C(Nc1ccc2ccccc2c1)c1cc2ccccc2cc1O | 81.5% | 91.6% | 75.7% | 98.8% | 85.4% | 63.7% | 62.6% | 84.6% | 85.6% | 110% | 13.3% | 71.1% | 58.5% | 104% | 115% | 7.54% (active) | 128% | 105% | 85.6% | 99%
Nc1ccc(-c2nc3ccc4[nH]ncc4c3c3c2CCCC3)cc1F | 19.7% | 42.2% | 41.3% | 23.1% | 24.8% | 55.4% | 22.5% | 11.7% | 37% | 12.4% | 38.6% | 30.2% | 28.3% | 37.6% | -13% (active) | 39.9% | 37.8% | 24.5% | 26.6% | 24.9%
CC(C)=CCc1cc(O)c(O)c2oc3cc(O)cc(O)c3c(=O)c12 | 51.1% | 96.9% | 75.1% | 45.9% | 25.1% | 86.9% | 58.4% | 43.3% | 64.8% | 91.7% | 55.8% | 67% | 91.3% | 55.5% | 84.6% | 49.7% | 77.9% | 64.8% | 98.2% | 63.9%
CN1CCN(Cc2ccc(NC(=O)c3cccc(C#Cc4c(N)ncc5ccc(F)cc45)c3)cc2C(F)(F)F)CC1 | -78.2% (active) | 4.59% (active) | 3.59% (active) | -36.4% (active) | -92.3% (active) | -49.4% (active) | -61.1% (active) | -69.6% (active) | -83.2% (active) | -59.6% (active) | -89.9% (active) | -29.5% (active) | -54.5% (active) | -79% (active) | -89.6% (active) | -45.8% (active) | -65.4% (active) | -94.5% (active) | -62.5% (active) | -71% (active)
CCCO/N=C/c1ccccn1 | 105% and 96.6% | 99.2% and 100% | 112% | 104% and 88.2% | 105% and 109% | 105% | 94.8% and 87.3% | 97.5% and 104% | 107% and 101% | 112% and 108% | 102% and 111% | 99.5% and 103% | 110% and 105% | 103% and 111% | 112% and 122% | 96.4% and 104% | 131% and 95.3% | 110% and 95% | 102% and 96.8% | 105% and 103%
